ssDAF12 agonist – S. stercoralis DAF-12 activation, primary screen; activation, % at 6.8 µM; HEK293 ssDAF-12/GRIP1 lit1-tk-luc reporter, luminescence; % of 3 µM dafachronic acid response; AID 652126; actives 1% (n = 370,000);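 active = activation above the mean over all tested compounds plus 3 SD, cut at about 0.9% in these data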
DAX1 inh-1 – NR0B1 (DAX1) inhibition. P51843. HEK293 Gal4-DAX1 luciferase reporter, luminescence. inhibition, % at 6.75 µM. actives 0.99% (n = 340,000). AID 504766;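 active = inhibition above the mean over all tested compounds plus 3 SD, cut at about 4.2% in these data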;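 note: inhibition shows as a rise in luminescence from relieved DAX1 repression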
Target sequence (P51843 207-470 limits assumed): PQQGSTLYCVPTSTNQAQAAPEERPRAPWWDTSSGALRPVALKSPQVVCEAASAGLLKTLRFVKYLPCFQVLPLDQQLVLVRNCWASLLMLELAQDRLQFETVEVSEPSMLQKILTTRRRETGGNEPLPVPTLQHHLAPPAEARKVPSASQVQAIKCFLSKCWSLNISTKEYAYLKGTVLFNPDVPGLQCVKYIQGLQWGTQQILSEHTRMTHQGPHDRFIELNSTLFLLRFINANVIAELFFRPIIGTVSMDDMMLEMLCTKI
hgDAF-12 ag – agonists of H. glycines DAF-12 nuclear receptor. activation, % at 6.8 µM. actives 1.8% (n = 370,000). AID 687014. HEK293 GAL4-hgDAF12 UAS-luciferase reporter, agonist luminescence; normalized to butyrate control;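 active = activation above a cutoff set at the mean of all screened compounds plus 3 SD, cut at about 10% in these data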
hcDAF12 agonist – activates DAF-12 receptor from parasite H. contortus; HEK293 hcDAF-12 lit1-tk-luc reporter, luminescence; 0% DMSO, 100% Δ7-dafachronic acid; activation, % at 6.8 µM; actives 1.4% (n = 370,000); AID 652067;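 active = activation above the mean of all tested compounds plus 3 SD, cut at about 5.5% in these data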
DAX1 inh-2 – blocks DAX1 repression of SF-1 activated StAR promoter; actives 1.1% (n = 370,000); inhibition, % at 6.8 µM; HEK293T StAR-luciferase reporter, SF-1/DAX-1 repression relief; AID 652010;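 active = inhibition above the mean over all tested compounds plus 3 SD, cut at about 3.6% in these data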;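 note: higher inhibition means more luminescence from relief of DAX-1 repression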
DAX1 inh confirm – confirmation of human DAX1 (NR0B1) inhibitors; shares compounds with DAX1 inh-2; HEK293T StAR-promoter luciferase reporter, SF-1/DAX-1 repression; inhibition, % at 6.8 µM; actives 87% (n = 2,400); AID 652134;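 active = inhibition above the average of every tested compound plus 3 SD, cut at about 3.8% in these data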;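 note: active compounds raise luminescence by relieving repression of the StAR reporter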
SF1 mutant ctr – counter-screen for DAX1 inhibitors: nonselective inhibitors with SF-1 AF2 mutant; shares compounds with DAX1 inh-2; HEK293 StAR-luciferase, luminescence; inhibition, % at 6.8 µM; actives 78% (n = 2,400); AID 652136;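 active = inhibition above the mean of all tested compounds plus 3 SD, cut at about 3% in these data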
LXR ag – activates human LXR-beta, counter-screen for hcDAF-12 agonists | shares compounds with hcDAF12 agonist | HEK293 Gal4-LXR tk-luc reporter, luminescence, 24 h; normalized: DMSO 0%, positive control 100% | activation, % at 6.8 µM | 3,400 tested, under 10 active | AID 743027;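 active = mean percent activation of the reporter above a cutoff set as the average over tested compounds plus their standard deviation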
Target sequence (P55055 whole entry, looked up, the tested form may be a part): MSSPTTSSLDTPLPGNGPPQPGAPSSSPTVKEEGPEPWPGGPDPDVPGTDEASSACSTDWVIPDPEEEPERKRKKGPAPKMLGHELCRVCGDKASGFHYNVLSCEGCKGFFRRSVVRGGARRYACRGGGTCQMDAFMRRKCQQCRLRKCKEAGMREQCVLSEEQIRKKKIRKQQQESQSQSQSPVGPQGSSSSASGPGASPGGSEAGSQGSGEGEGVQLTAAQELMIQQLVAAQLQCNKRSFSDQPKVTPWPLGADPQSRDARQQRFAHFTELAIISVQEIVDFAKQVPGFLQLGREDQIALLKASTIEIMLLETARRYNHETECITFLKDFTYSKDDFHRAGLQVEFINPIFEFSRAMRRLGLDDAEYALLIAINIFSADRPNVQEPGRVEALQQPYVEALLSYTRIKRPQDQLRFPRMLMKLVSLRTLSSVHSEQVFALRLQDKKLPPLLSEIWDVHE
hcDAF12 conf – hcDAF-12 agonism, confirmation assay; shares compounds with hcDAF12 agonist; HEK293 hcDAF-12 lit1-tk-luc reporter, luminescence; % of Δ7-dafachronic acid response; activation, % at 6.8 µM; actives 61% (n = 3,400); AID 743032;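 active = mean activation across triplicate tests above the threshold derived from the earlier primary screen, cut at about 5.5% in these data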
hgDAF12 conf – confirmation of H. glycines DAF-12 agonists; shares compounds with hgDAF-12 ag; HEK293 GAL4-hgDAF12 luciferase reporter, agonist mode; percent of butyrate response; activation, % at 6.8 µM; actives 80% (n = 3,300); AID 743050;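 active = mean activation over triplicate wells above the hit cutoff derived from the earlier primary screen, cut at about 11% in these data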
LXR ag 2 – counter-screen for DAF-12 agonists: agonists of human LXR-beta. 3,300 tested, under 10 active. HEK293 Gal4-LXR luciferase reporter, 24 h. activation, % at 6.8 µM. shares compounds with hgDAF-12 ag;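 active = mean activation of the triplicate above a set limit carried over from the primary screen, none filed active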
Numbers stand for hits; – = inactive; · = not tested or not shown. In the library only some 4.1% were active in any assay of this set; here they are far more common.

SMILES | ssDAF12 agonist | DAX1 inh-1 | hgDAF-12 ag | hcDAF12 agonist | DAX1 inh-2 | DAX1 inh confirm | SF1 mutant ctr | hgDAF12 conf | LXR ag 2 | others
COC(=O)Cc1ccc2sc(-c3ccccc3)nc2c1 | 1.0 | – | 21 | 13 | 5.9 | 13 | 8.6 | 17 | – | LXR ag=–;hcDAF12 conf=11
Cc1ccccc1NS(=O)(=O)c1ccc(C2CNC(=O)C2)cc1 (stereo not given) | – | – | – | – | – | · | · | · | ·
CCS(=O)(=O)Nc1cc(-c2nc3cccnc3s2)ccc1C | – | – | 22 | 8.3 | 6.4 | 8.9 | 7.7 | 16 | – | LXR ag=–;hcDAF12 conf=5.6
CCOC(=O)c1cnc(Nc2nc3ccccc3o2)nc1CSc1nnc(C)s1 | – | – | – | – | – | · | · | · | ·
CC1(C)CC(=O)c2c(O)cc(OCc3ccc(Br)cc3)cc2O1 | – | – | 14.3 | – | 4.6 | 12.6 | 8.9 | – | –
Cc1nc(Nc2ccccc2)sc1-c1ccccc1 | 1.1 | – | 21.2 | 9.8 | 6.7 | 20.9 | 9.8 | 20.7 | – | LXR ag=–;hcDAF12 conf=8.3
O=C(Nc1nc(-c2ccc3c(c2)OCCO3)cs1)c1ccco1 | – | – | 14.2 | 10.0 | 12.4 | 11.3 | 7.0 | 16.6 | – | LXR ag=–;hcDAF12 conf=–
CC1CCN(c2ccc(NC(=O)c3ccc(Br)o3)cc2)CC1 | – | – | 19.9 | – | 13.7 | 11.3 | 9.6 | 17.9 | –
COc1ccc(C(=O)OC2CCN(c3ncc(C(F)(F)F)cc3Cl)CC2)cc1 | – | – | – | – | – | · | · | · | ·
Cc1cccc2cc(/C=N/Nc3ccc(C(=O)O)cc3)c(Cl)nc12 | – | – | 19 | 6.0 | 8.9 | 37 | 15 | 25 | –
CCN(CC)c1ccc(C=NNC(=O)c2cc(-c3ccc(C)c(C)c3)n[nH]2)c(O)c1 | – | · | – | – | – | · | · | · | ·
CC(=O)N1c2cc(S(=O)(=O)Nc3c(C)n(C)n(-c4ccccc4)c3=O)c(Br)cc2CC1C (stereo not given) | – | · | – | – | – | · | · | · | ·
O=C(C1CCC1)n1ccc2ccc(-c3ccc4ccn(Cc5ccccc5)c4c3)cc21 | – | · | – | – | – | · | · | · | ·
Cc1ccc(O)c(C(=O)CC(=O)c2ccccc2Cl)c1 | – | 5.3 | 22.5 | – | 5.0 | – | – | – | –
Cc1ccc(Nc2ncnc3nc[nH]c23)cc1Cl | – | – | 14 | – | 6.4 | 8.1 | 5.5 | 14 | –
COc1cccc(CC(=O)N2CCC(n3nccc3NC(=O)C3CC3)CC2)c1 | – | – | – | – | – | · | · | · | ·
COc1ccc(C(=O)c2c3ccccc3[n+]([O-])n2CCC(N)=O)cc1 | – | – | – | – | – | · | · | · | ·
C(=NOCc1ccccc1)c1ccccn1 | – | – | 16.7 | – | 6.0 | 6.1 | 2.9 | 14.5 | –
CC(=O)c1ccc(NC(=O)NC2CCCCCCC2)cc1 | – | – | 14 | – | 12 | 13 | 7.4 | 16 | –
CCOc1ccc(NS(=O)(=O)c2ccc(C(=O)NCC3(N(C)C)CCCCC3)cc2)cc1 | – | – | – | – | – | · | · | · | ·
Cn1c(C(=O)Nc2ccc3c(c2)OCCO3)cc2sccc21 | 1.2 | – | 15 | 9.7 | 6.9 | 8.8 | 6.8 | 18 | – | LXR ag=–;hcDAF12 conf=–
Cc1ccc(/C=N/Nc2ccc(C(=O)O)cc2)o1 | – | – | 16 | 6.3 | 4.6 | 8.4 | 6.6 | 13 | –
CC(C)(C)C(=O)Nc1nc(-c2ccc3c(c2)OCO3)cs1 | – | – | – | – | – | · | · | · | ·
Cc1nc2nc(-c3ccccc3)cn2nc1C | – | – | 13.7 | 6.2 | 4.8 | 11.4 | 5.1 | 11.9 | –
CC(=O)O[C@@H]1CCC[C@@]2(C(=O)Nc3ccccc32)[C@H]1NC(=O)C(C)C | – | · | – | – | – | · | · | · | ·
SMILES | ssDAF12 agonist | DAX1 inh-1 | hgDAF-12 ag | hcDAF12 agonist | DAX1 inh-2 | DAX1 inh confirm | SF1 mutant ctr | hgDAF12 conf | LXR ag 2 | others
c1ccc(CCCNc2ncnc3nc[nH]c23)cc1 | – | – | – | – | – | · | · | · | ·
CCN(CC)CCN(C(=O)c1ccc2ncsc2c1)c1nc2cc3c(cc2s1)OCO3 | 2.6 | – | 17.4 | 15.9 | 14.8 | 10.6 | 11.3 | 15.1 | – | LXR ag=–;hcDAF12 conf=11.0
CCOc1ccc(/C=C2\NCCc3cc(OCC)c(OCC)cc32)cc1OCC | – | · | – | – | – | · | · | · | ·
Cn1c(=NC(=O)c2ccco2)sc2ccccc21 | 4.0 | – | 21 | 20 | 7.1 | 8.1 | 4.9 | 20 | – | LXR ag=–;hcDAF12 conf=16
CC(C)NC(=O)C1CCN(c2cncnc2)CC1 | – | · | – | – | – | · | · | · | ·
Cn1cccc1C(=O)Nc1nc(-c2ccccn2)cs1 | – | – | – | – | – | · | · | · | ·
C/C(=N/NC(=O)Nc1ccccc1)c1ccc(C)cc1 | – | – | – | – | – | · | · | · | ·
O=C(c1cccnc1)N(Cc1ccccc1)C(c1ccccc1)c1nc2ccccc2[nH]1 (stereo not given) | – | · | – | – | – | · | · | · | ·
COc1ccc(-c2cc(C)nc3c(-c4ccccc4)cnn23)cc1 | – | – | 14 | – | 12 | 15 | 7.8 | – | –
CC(C)(C)S(=O)N1C[C@@H]2CC(=O)C=C2[C@H]1CCO (stereo not given in full) | – | · | – | – | – | · | · | · | ·
Cc1ccc(S(=O)(=O)N(C)c2cccc3c2S(=O)(=O)N([C@H](C)c2ccccc2)C[C@@H](COCc2ccccc2)O3)cc1 | – | · | – | – | – | · | · | · | ·
O=C(CCl)NNC(=O)c1c(O)c2ccccc2[nH]c1=O | – | – | – | – | – | · | · | · | ·
O=C(c1cnn(-c2ccccc2)c1)c1ccccc1O | – | – | 23 | 7.9 | 6.1 | 13 | 7.9 | 20 | – | LXR ag=–;hcDAF12 conf=7.1
O=C(/C=C\Nc1ccc(Br)cc1)c1cccnc1 | – | – | 18.3 | 8.3 | 5.9 | 16.4 | 9.3 | 15.6 | – | LXR ag=–;hcDAF12 conf=6.5
Cc1nn(-c2ccccc2)c(C)c1/C=N/Nc1nc2ccccc2[nH]1 | 1.8 | – | 22 | 9.1 | 6.4 | 17 | 8.5 | 17 | – | LXR ag=–;hcDAF12 conf=8.9
CCOC(=O)[C@@]12CCCC3=C1N(CCC3)C(=O)[C@H]2CC(=O)NCc1ccc(OC)c(OC)c1 | – | · | – | – | – | · | · | · | ·
CC(=O)c1ccc(NC(=O)Nc2ccc(Cl)cc2)cc1 | – | – | 15 | 7.1 | 6.5 | 6.6 | 5.8 | 16 | – | LXR ag=–;hcDAF12 conf=7.4
O=C(Nc1nc2ccccc2s1)c1c(F)cccc1Cl | – | – | – | – | – | · | · | · | ·
